We go through 5 molecules from PubChem BioAssay.

Active and inactive are the calls of the source.

Test [1] is described as follows: small molecules captured by biotinylated probe aFSTL3 – biochemical, small-molecule microarray, fluorescence 635/667, stem cell growth factor project, primary screen (AID 1064).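 Also: measures binding of the biotinylated anti-FSTL3 antibody to printed compounds.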 To be noted: higher = more signal.
Test [2] in a line: binders from COS7 lysate, DM2A8 probe, primary screen, torsin A project, cell lysate, small-molecule microarray, fluorescence 635/667 (AID 1065). To be noted: higher = more signal, COS7 lysate expressing mutant human TOR1A.
A short description of test [3]: small molecules captured by biotinylated probe aFGF2 – biochemical, small-molecule microarray, fluorescence 635/667, stem cell growth factor project, primary screen (AID 1067).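 Also: measures binding of biotinylated aFGF2 protein to printed compounds on slides; z-score merges feature fluorescence and signal-to-noise across triplicate slides.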 To be noted: higher = more signal.
Test [4] is described as follows: small molecules captured by biotinylated probe aFGF10 – biochemical, small-molecule microarray, fluorescence 635/667, stem cell growth factor project, primary screen (AID 1071).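 Also: score merges 667 nm spot intensity and signal to noise from triplicate slides.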 To be noted: higher = more signal.
Test [5] concerns the target Neurogenic locus notch homolog protein 2 (Homo sapiens) (UniProt Q04721). Nature of the test: small molecules binding Notch2 protein – biochemical, small-molecule microarray, 635 nm fluorescence, stem cell growth factors, primary screen (AID 1073). To be noted: higher = more signal.
The target in test [6] is Pro-neuregulin-1, membrane-bound isoform (Homo sapiens) (UniProt Q02297). Nature of the test: small molecules binding neuregulin-1 protein – biochemical, small-molecule microarray, fluorescence 635/667, psychiatric disease protein project, primary screen (AID 1075).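 Also: score combines 667 nm spot fluorescence with signal to noise.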 To be noted: NRG1 binding, 635 nm fluorescence, higher = more signal.
Test [7] relates to Neuregulin-1 EGF-like domain. Kind of test: small molecules binding NRG1 EGF domain – biochemical, small-molecule microarray, 635 nm fluorescence, primary screen (AID 1081).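 Also: binding of the protein to compounds printed on small-molecule microarray slides.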 To be noted: higher = more signal.
Test [8] is described as follows: FRG1 expression reporter modulators in myotubes – cell-based, C2C12 myotubes, firefly/Renilla luciferase, luminescence, FRG1 inhibition for FSHD, primary screen (AID 1084). To be noted: FRG1 promoter luciferase, higher = more signal, called active from +8 up or from −8 down.
A short description of test [9]: small molecules captured by biotinylated probe aFST – biochemical, small-molecule microarray, fluorescence 635/667, stem cell growth factor project, primary screen (AID 1086).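 Also: score merges 667 nm fluorescence with signal-to-noise of each printed compound spot.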 To be noted: higher = more signal.
Test [10] in a line: binders of probe aHhip on microarray, primary screen, stem cell growth factor project, biochemical, small-molecule microarray, fluorescence 635/667 (AID 1087).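 Also: score merges spot fluorescence at 667nm with spot signal to noise ratio.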 To be noted: higher = more signal.
The subject of test [11] is PRMT1 (protein arginine N-methyltransferase 1). Kind of test: small molecules binding arginine methyltransferase PRMT1 – biochemical, small-molecule microarray, 635 nm fluorescence, primary screen (AID 1088).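 Also: binding of Prmt1 protein to compounds spotted on small-molecule microarray slides.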 To be noted: higher = more signal.
Test [12] is described as follows: growth effects on S. cerevisiae YJM789 – YJM789 clinical isolate, OD600, 24 h, basal, primary screen (AID 1089).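 Also: growth of clinical yeast isolate S. cerevisiae YJM 789 seeded 1000 cells per well; test concentration not given here.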 To be noted: higher = more signal, called active from +8 up or from −8 down.
The nature of test [13]: S. pombe growth modifiers, basal conditions – strain 972, OD600, 24 h, no modulator, primary screen (AID 1090).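 Also: basal condition with compound alone and no growth modifier present; test concentration not given here.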 To be noted: S. pombe 972 growth, higher = more signal, called active from +8 up or from −8 down.
Test [14] is described as follows: budding yeast growth modifiers under rapamycin – strain BY4716, OD600, 96 h, primary screen (AID 1091). Also: test concentration not given here. To be noted: S. cerevisiae BY4716 + rapamycin, higher = more signal, called active from +8 up or from −8 down.
Test [15] concerns the target Torsin-1A-interacting protein 2 (Homo sapiens) (UniProt Q8NFQ8). Kind of test: small molecules binding lysate-expressed LULL1 – cell lysate, human LULL1 lysate, 635/667 nm fluorescence, primary screen (AID 1092).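 Also: probe is lysate of COS7 cells overexpressing human LULL1; score merges per-feature 667 nm fluorescence with signal-to-noise.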 To be noted: small-molecule microarray, hLULL1 lysate binding, 635 nm fluorescence; higher = more signal.
Test [16] can be described thus: optical density change of DRC41 E. coli – strain DRC41, OD650, 24 h, E. coli filamentation project, primary screen (AID 1093).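 Also: MC1000 strain lacking acrAB efflux and sulA so SOS filamentation is blocked; test concentration not given here.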 To be noted: E. coli DRC41 growth, higher = more signal, called active from +8 up or from −8 down.
A short description of test [17]: probe aLefty2 binding to arrayed compounds – biochemical, biotinylated probe, 635/667 nm fluorescence, primary screen (AID 1094).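 Also: score merges spot fluorescence near 667 nm with spot signal-to-noise ratio.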 To be noted: small-molecule microarray, higher = more signal.
The test system of test [18] is Noggin (protein binding on small-molecule microarray). Nature of the test: small molecules binding Noggin protein – biochemical, 635/667 nm fluorescence, primary screen (AID 1095).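 Also: score merges 667 nm feature fluorescence with signal to noise over triplicate slides.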 To be noted: 635 nm fluorescence, higher = more signal.
For test [19], the target named is Neurogenic locus notch homolog protein 3 (Homo sapiens) (UniProt Q9UM47). Nature of the test: small molecules binding NOTCH3 protein – biochemical, 635/667 nm fluorescence, primary screen (AID 1096). To be noted: small-molecule microarray, 635 nm fluorescence, higher = more signal.
A short description of test [20]: probe aEGFR binding to arrayed compounds – biochemical, biotinylated probe, 635/667 nm fluorescence, primary screen (AID 1097).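 Also: probe is a biotinylated anti-EGFR antibody binding compounds printed on slides; score combines fluorescence near 667 nm and signal to noise of each spot.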 To be noted: small-molecule microarray, higher = more signal.

Sequence of Neurogenic locus notch homolog protein 2 (Homo sapiens) (Q04721 whole entry, looked up, canonical isoform): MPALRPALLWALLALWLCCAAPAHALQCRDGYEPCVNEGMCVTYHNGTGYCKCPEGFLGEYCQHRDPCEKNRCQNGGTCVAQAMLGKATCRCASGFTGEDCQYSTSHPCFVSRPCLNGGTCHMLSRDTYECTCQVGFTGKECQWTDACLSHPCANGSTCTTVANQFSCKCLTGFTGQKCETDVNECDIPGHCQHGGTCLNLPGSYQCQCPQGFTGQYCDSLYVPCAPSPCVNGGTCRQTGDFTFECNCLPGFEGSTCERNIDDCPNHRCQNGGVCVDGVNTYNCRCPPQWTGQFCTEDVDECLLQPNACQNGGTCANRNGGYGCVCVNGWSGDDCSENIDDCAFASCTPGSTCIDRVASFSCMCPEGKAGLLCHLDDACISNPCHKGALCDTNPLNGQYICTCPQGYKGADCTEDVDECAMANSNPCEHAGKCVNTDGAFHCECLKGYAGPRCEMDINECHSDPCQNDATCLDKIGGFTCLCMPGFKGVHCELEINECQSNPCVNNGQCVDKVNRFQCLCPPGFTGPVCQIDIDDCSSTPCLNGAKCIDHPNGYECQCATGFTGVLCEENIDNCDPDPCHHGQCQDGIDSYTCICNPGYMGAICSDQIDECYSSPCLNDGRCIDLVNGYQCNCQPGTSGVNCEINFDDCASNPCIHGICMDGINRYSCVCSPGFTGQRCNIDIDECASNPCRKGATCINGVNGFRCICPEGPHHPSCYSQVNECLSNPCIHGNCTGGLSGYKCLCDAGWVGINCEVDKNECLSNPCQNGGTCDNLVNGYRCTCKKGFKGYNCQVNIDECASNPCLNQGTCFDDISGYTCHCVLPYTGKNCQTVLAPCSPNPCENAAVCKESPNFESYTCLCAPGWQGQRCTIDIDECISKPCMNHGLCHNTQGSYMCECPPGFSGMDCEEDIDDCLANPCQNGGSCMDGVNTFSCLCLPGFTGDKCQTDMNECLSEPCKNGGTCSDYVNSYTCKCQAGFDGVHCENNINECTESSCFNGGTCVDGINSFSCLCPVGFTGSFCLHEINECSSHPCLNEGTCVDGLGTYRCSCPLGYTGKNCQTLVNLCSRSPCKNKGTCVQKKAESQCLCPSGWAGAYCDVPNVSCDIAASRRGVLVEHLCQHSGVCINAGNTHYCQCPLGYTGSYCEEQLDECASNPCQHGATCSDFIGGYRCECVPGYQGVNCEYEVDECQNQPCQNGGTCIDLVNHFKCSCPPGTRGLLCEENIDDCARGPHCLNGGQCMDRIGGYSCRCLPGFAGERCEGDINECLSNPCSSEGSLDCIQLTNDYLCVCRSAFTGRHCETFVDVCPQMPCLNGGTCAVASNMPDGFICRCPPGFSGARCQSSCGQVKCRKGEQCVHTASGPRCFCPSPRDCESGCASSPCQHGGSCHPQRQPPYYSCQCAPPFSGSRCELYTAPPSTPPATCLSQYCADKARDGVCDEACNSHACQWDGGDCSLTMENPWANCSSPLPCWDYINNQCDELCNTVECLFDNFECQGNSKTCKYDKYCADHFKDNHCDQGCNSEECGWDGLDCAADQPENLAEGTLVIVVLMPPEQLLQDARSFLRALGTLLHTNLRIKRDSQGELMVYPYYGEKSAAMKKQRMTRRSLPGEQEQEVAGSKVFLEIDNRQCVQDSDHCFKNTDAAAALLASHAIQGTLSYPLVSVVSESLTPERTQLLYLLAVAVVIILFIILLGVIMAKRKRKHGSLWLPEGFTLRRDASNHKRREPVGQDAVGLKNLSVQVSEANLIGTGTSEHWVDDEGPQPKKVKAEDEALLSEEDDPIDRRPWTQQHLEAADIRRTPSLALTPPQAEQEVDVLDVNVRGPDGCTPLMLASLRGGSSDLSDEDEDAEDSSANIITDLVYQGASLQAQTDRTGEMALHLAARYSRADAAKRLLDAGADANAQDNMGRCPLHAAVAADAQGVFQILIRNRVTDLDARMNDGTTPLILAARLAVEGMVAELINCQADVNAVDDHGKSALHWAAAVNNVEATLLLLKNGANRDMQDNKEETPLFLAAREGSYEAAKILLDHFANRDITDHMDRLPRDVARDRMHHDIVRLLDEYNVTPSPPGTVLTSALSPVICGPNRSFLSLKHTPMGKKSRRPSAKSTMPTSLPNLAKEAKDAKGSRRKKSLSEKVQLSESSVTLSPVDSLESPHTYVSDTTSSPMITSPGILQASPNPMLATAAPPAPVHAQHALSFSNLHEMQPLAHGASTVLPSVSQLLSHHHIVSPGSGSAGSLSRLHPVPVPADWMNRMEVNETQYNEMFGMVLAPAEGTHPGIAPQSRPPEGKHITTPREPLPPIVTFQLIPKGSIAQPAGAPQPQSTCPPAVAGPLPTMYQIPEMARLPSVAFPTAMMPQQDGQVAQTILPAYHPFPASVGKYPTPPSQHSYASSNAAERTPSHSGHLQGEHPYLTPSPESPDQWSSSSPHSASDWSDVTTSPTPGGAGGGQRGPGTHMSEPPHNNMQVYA
Sequence of Neurogenic locus notch homolog protein 3 (Homo sapiens) (Q9UM47 whole entry, looked up): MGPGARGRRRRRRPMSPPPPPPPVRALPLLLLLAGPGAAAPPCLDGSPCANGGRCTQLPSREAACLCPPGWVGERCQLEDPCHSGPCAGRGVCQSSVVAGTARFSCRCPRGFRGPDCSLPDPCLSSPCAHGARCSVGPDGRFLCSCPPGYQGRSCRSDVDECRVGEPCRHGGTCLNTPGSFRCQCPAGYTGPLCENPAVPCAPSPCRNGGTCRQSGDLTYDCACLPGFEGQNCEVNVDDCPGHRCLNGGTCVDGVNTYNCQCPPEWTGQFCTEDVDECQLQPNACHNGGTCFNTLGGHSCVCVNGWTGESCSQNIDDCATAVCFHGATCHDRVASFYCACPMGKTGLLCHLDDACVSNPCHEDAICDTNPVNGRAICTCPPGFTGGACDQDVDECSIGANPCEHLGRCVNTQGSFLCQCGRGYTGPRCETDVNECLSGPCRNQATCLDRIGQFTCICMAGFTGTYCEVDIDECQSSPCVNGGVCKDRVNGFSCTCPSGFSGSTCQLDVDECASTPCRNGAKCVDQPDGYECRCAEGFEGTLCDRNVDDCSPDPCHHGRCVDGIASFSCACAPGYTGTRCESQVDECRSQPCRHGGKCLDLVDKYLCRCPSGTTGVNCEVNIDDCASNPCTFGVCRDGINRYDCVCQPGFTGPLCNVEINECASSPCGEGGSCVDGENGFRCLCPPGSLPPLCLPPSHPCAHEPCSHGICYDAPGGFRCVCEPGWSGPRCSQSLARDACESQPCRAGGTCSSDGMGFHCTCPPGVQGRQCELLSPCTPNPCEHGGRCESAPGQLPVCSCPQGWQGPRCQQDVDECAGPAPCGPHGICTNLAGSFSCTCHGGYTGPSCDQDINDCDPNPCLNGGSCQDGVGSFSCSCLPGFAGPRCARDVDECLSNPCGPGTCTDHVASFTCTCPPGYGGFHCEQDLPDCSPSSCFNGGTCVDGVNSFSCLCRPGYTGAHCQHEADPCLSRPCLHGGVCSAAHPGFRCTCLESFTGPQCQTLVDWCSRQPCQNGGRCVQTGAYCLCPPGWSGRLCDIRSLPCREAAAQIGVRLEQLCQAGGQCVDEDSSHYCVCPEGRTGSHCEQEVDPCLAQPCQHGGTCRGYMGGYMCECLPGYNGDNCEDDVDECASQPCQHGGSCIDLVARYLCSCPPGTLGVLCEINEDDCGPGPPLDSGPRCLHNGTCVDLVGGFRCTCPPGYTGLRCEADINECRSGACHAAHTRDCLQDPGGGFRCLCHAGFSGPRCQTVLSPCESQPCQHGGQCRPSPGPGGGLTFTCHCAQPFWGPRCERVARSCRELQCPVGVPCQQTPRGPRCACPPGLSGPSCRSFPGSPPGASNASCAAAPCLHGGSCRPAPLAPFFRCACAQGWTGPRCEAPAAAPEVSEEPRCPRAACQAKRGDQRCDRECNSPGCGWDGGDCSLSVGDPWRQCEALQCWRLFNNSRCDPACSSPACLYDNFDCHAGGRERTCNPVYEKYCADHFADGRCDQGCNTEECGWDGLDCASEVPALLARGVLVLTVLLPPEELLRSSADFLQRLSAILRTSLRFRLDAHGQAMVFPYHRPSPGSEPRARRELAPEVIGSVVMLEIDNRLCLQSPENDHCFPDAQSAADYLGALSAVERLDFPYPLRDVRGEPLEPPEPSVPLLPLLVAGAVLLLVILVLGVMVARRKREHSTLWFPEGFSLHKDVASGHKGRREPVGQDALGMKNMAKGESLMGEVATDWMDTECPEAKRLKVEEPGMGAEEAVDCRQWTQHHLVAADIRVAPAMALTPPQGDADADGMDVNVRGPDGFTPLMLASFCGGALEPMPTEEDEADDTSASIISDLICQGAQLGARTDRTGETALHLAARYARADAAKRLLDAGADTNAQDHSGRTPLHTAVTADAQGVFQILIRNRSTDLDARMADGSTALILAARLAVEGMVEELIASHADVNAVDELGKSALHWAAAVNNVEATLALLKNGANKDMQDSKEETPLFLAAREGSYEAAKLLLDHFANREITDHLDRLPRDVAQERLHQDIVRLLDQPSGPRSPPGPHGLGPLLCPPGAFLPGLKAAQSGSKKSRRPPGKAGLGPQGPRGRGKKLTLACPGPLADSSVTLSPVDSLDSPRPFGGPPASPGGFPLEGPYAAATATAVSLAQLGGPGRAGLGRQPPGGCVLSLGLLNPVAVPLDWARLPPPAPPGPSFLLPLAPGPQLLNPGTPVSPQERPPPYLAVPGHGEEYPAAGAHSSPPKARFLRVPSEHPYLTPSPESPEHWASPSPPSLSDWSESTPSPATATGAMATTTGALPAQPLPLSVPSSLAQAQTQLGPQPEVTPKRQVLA

In the case of `O=C1OCCC=C[C@H]2OC34C=CCN(c5ccc6ccccc6c5)C(=O)[C@H]3N(CCCCCO)C(=O)[C@@H]4C12` (stereo not given in full), the composite z-score in [1] was 1.05; in [2] it was 2.06; in test [3], -0.116; in test [4] it was 0.0074; in test [5], -0.377; in test [6], 2.17. Moreover, the composite z-score was 1.57 in test [7]; -0.188 in test [9]; 0.0176 in test [10]; 0.737 in test [11]; 2.42 in test [15]; -0.0953 in test [17]. For the same molecule, the composite z-score in test [18] was -0.586; in test [19], -0.039; in [20], -0.157. Besides, the z-score in test [8] was -0.517 (inactive); in [12] it was -0.748 (inactive); in [13], -1.64 (inactive); in [14], -0.8 (inactive); in test [16] it was 1.12 (inactive).

With `COC(=O)C1=CC(CCCO)=CC(C2CC2)N(Cc2sc3ccccc3c2Cl)C=C1C(=O)OC` (stereo not given), the composite z-score in test [1] is -0.0356; in test [2] it was 0.43; in test [3], 0.0216; in [4], 0.889; in [5], 1.44; in [6], 1.98. Further, the composite z-score was 1.08 in [7]; 1.1 in [9]; -0.266 in test [10]; 1.54 in test [11]; 3.36 in test [15]; 0.198 in test [17]. Besides, the composite z-score worked out at 0.346 in test [18], 1.16 in test [19] and 0.0746 in test [20]. The z-score in test [8] was -1.73 (inactive); in test [12] it was 0.258 (inactive); in test [13], -3.05 (inactive); in test [14] it was -1.55 (inactive); in [16], 0.404 (inactive).

Take `O=C1OCCC=C[C@H]2OC34C=CCN(Cc5ccccc5)C(=O)[C@H]3N(CCCCCO)C(=O)[C@@H]4C12` (stereo not given in full): the composite z-score in [1] was -0.557; in test [2], 1.4; in [3], -0.175; in test [4] it was -0.436; in test [5] it was -0.765; in test [6], 1.92. Also, the composite z-score in [7] is 1.63; in test [9], 0.0164; in test [10], -0.35; in test [11] it was 0.878; in test [15], 3.74; in test [17] it was -0.171. For the same molecule, the composite z-score is -0.748 in [18], -0.483 in test [19] and -0.252 in test [20]. The z-score was -0.781 (inactive) in [8]; 1.5 (inactive) in test [12]; -0.0407 (inactive) in [13]; -0.188 (inactive) in [14]; 1.42 (inactive) in test [16].

Turning to `CC(C)c1ccc(NN2C(C(O)c3cccc(O)c3)C=CC3C(=O)N(c4ccccc4)C(=O)C32)cc1` (stereo not given), the composite z-score was found to be 0.0067 in test [1]; 0.422 in test [2]; 0.0864 in test [3]; 0.618 in test [4]; 1.57 in test [5]; 1.97 in test [6]. The composite z-score in test [7] is 1.3; in test [9], 1.33; in test [10], 0.122; in test [11], 1.46; in test [15], 3.62; in [17] it was 0.234. The composite z-score in test [18] was 0.527; in test [19] it was 1.06; in test [20], -0.0053. Moreover, the z-score was -1.04 (inactive) in test [8]; 1.18 (inactive) in test [12]; -0.653 (inactive) in test [13]; 0.697 (inactive) in test [14]; -0.416 (inactive) in [16].

Turning to `CCC[C@@H]1C=C(C(=O)O)[C@H](c2ccc(C)cc2)N1S(=O)(=O)c1ccc(C)cc1`, the composite z-score in [1] was -0.0973; in [2], 0.0641; in test [3] it was 0.0485; in [4], 0.854; in [5], 1.35; in test [6], 1.79. For the same molecule, the composite z-score in test [7] was determined as 1.26; in test [9], 0.648; in test [10] it was 0.099; in test [11], 0.844; in test [15] it was 3.68; in test [17], 0.0943. For the same molecule, the composite z-score in test [18] was -0.327; in [19], 0.62; in test [20], 0.0992. For the same molecule, the z-score is -1.09 (inactive) in test [8]; -0.545 (inactive) in test [12]; 0.249 (inactive) in test [13]; -0.34 (inactive) in test [14]; -0.499 (inactive) in [16].
